# Results reported in PubChem BioAssay AID1347426 (Functional Genomics Laboratory (NCATS/FGL), 2020).
# About 1,400 (4.5%) of roughly 31,000 sequences were called active. The sample as a whole holds a higher share of actives than the screen did. Values without a mark were called inactive.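 How the source made its calls: active means median seed-adjusted z-score above 1 or below -1; inactive means the rest.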
# Test: Novel Modifiers of Survival Motor Neuron (SMN) Protein: Gene Identification via Genome-wide siRNA Screen;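 further: luminescence tracks full-length SMN protein made from the SMN2 reporter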
# Settings: HEK293T SMN2-luciferase reporter, siRNA knockdown, 72 h; actives lie on both sides
# Procedure, shortened: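 Each of three siRNAs per gene is reverse-transfected (1 pmol) into reporter HEK293T cells whose luciferase output tracks SMN protein level. After 72 h culture, ONE-Glo luminescence is control-normalized, log10-transformed and MAD-standardized; Common Seed Analysis deprioritizes seed-driven hits.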
row,Sequence,median seed-adjusted z-score
1,CAUGCACGGAGAGCCCAAATT against RPUSD3,0.303
2,GGAUGCCCACUGUAUCAUATT against MYST2,-1.46 (active)
3,GGAAAUAGGUCUAGUACUATT against PRPF4B,-2.29 (active)
4,GAAACACGUCAGUCCUAAUTT against LHX8,0
5,GGAACCUACCUGACUAAGATT against ARL9,0.98
6,GGAAGUCUCUUGUCUGCAATT against RNASEL,0
7,ACAAUACCCUCAGACUGAATT against NMUR1,-0.265
8,GAACAUCGCAUAAUCCUGATT against ORC1L,-0.536
9,GCAUCUGUGAGGAUAUUGATT against FBN3,0.264
10,GAACAUAUCAAGACCGGUUTT against MED30,-2.06 (active)
11,GGAGCUACUUUGACUCACUTT against KCNK13,-0.0924
12,GAGUAGCAGGAAAAACGAATT against SNX13,0.253
13,GAGCAGGUGUUAUUAUGGATT against CLCN3,-0.0801
14,ACGGUUCGCUGAAAAAGAATT against PITX3,0
15,CAGUAUCUAUUCACAAUGATT against TRNT1,0.142
16,AGAUGAGCCUAUACAGCGATT against TRIM9,-0.437
17,UCUUAUCCUUUGUCGCAGATT against LMO3,0.496
18,GACUAAAUCAGUUACCGAATT against MED17,-2.06 (active)
19,GCCUCGUUCUGAAGACGAUTT against LIPC,0.244
20,GUAAAUCACCGGCUACAAATT against ITGA3,0
21,GCGGAAAGGUGGACUUUGATT against CABP2,0.323
22,CGGAAGCAGUUCCAACUUUTT against AKAP8,-0.252
23,GGAGCGCAAGAUCACCUUATT against SSTR1,0.285

row,Sequence,median seed-adjusted z-score
1,GCAGAGAACUGGUUCCGAATT against ZNF512B,0.212
2,GCACUUAAGGAAUGACAGATT against CDY2A,0.75
3,GACAAUGGGUUAUUCAGGATT against FNTA,1.04 (active)
4,GAGGUAAGAUGGAUGAAGATT against ACSM1,0.658
5,GCAUCCGGAUUCUUGAUGATT against PGK2,-0.127
6,GCAAAGGCACUGAAUCGAATT against MAP4K5,-0.309
7,UCGUGUUCCUAGUCAUCUATT against TCIRG1,0.123
8,UCUCUACAACAAAAUUUAATT against POLR2L,-1.19 (active)
9,GCUUUCAGCUGAACGAACUTT against LTF,0.236
10,UGCUUAUGAUCAACAUUUATT against LSM3,-1.36 (active)
11,GGACUUACGUGGAAGUAGATT against PLCB1,0.0735
12,CCACCCGGACGAUAUCUUUTT against PPARA,0.113
13,GGGAGAGUGGUGAACGUAUTT against CBR1,-0.6
14,CUUGGAUACAGAUACGUUUTT against TLK1,-0.0133
15,GAAUUGGAAGAAGAUAUCATT against RHOBTB3,0.256
16,CUUUUGAACAGAUCGAUGATT against EXO1,0.547
17,CGUGGGAUGCUCAAAGAUATT against EZR,0.0344
18,GCCCAUGUCCCAAAUCACATT against PDE4A,-0.147
19,GGGCUGUUAUUUCAAGAAATT against GALNT13,-0.0149
20,CCUUCACUAUUGCCCGCAATT against ABCD1,0
21,CGGUCUACAGCAUCGAGUATT against IL22RA1,-1.14 (active)
22,CCUGCAGAAUAACCUGAUATT against OPTC,0.0953
23,GCCUCACAGGUGCAUCAUATT against TSC2,1.11 (active)

row,Sequence,median seed-adjusted z-score
1,GGAAUUCCUUUAAUGACGATT against RYR3,0
2,GGCUACAAGUAGAGAGUUUTT against ESPL1,0.871
3,GCAUAGAUGUGGAUAGCUUTT against CFTR,-1.23 (active)
4,GAGAUGCUGUGAGUAGGUATT against TTC9C,-0.571
5,CGGCCCUCCUCUGAAAAGATT against POU4F2,1.46 (active)
6,GCAAUUAACAAUUAUCGAUTT against RNASE3,0.588
7,GGAGUAUAUUGAGUAUGGATT against CNOT1,1.2 (active)
8,UGAGUUCUUUAGGACCGAATT against MFAP3L,1.03 (active)
9,GUACGUUGUAUGUUAAACATT against SLC12A2,-0.4
10,UCUCUUCAAUAUGUAUUUATT against HOXC9,0.395
11,CGAAGUGAGUGAUAACAGUTT against RNF157,0.0197
12,CCAGCUCCUUUAUCAAGCATT against RAD51,0.594
13,UGCUCUCAGUGGAAGAGGATT against TNFRSF8,0.739
14,CCUUUGCCCUGUUCAAGGATT against CYP17A1,-1.39 (active)
15,CGUGGACCACUAUCCCAUUTT against RNF123,0
16,GAACCGCCCUCCUGAUUAATT against WNT3A,-0.66
17,CAAUGUUUGUCUGGUCAUATT against ZDHHC2,0.133
18,GGAUGAUGAGUACUCUGAATT against COL7A1,1.08 (active)
19,GACCCUCGAUUACUAUUCATT against OMA1,0
20,GUUCUGCCCUCAUACCCUUTT against IL9R,-1.33 (active)
21,CAUUCAUCAUCCACCCAGATT against MUPCDH,-0.329
22,CCGGAAUUUUUGACAAGAATT against PTGS2,-0.21
23,GCAGCUCACUUAAGGCCUATT against VPS18,0.181
